The panel holds about 83,000 compounds, 20% with a hit somewhere; the sample as a whole holds those more often.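 Single-concentration screen, 48 h exposure, 96-well plates. Endpoint: percent growth. Below 10 = active.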 Unmarked numbers belong to inactive results. Active and inactive are the calls of the source.

Some test systems named below: NCI-H23 lung; NCI-H226 lung; NCI-H322M lung; HOP-62 NSCLC; NCI-H460 lung; HOP-92 NSCLC; NCI-H522 lung; A549/ATCC NSCLC; 786-0 renal; COLO 205 colon; DU-145 prostate; K-562 leukemia; MALME-3M melanoma; MDA-MB-231 breast; RXF 393 renal; SF-268 CNS; SF-295 CNS; SF-539 CNS; UACC-257 melanoma; M14 melanoma.
Test in all cases: NCI-60 one-dose screen, 48 h (100 = growth as untreated, 0 = no growth, -100 = all killed)
What all share (settings): 10 µM unless noted

As to `CN1c2ccccc2S(=O)(=O)n2c(SCC(=O)Nc3nc4ccc(F)cc4s3)nnc21`, the growth was 97.4% in the assay with NCI-H23 lung; 113% with NCI-H226 lung; 93.1% in the assay with NCI-H322M lung; 103% with HOP-62 NSCLC; 103% in the assay on NCI-H460 lung; 84.7% in the assay on HOP-92 NSCLC. The growth with NCI-H522 lung was 72.2%; in the assay with A549/ATCC NSCLC, 82.8%; in the assay with 786-0 renal, 112%; in the assay with COLO 205 colon it was 114%; with DU-145 prostate, 125%; with K-562 leukemia, 116%. Moreover, the growth in the assay on MALME-3M melanoma is 98.8%; with MDA-MB-231 breast, 103%; in the assay with RXF 393 renal it was -23.2% (active); in the assay on SF-268 CNS it was 105%; in the assay with SF-295 CNS it was 124%; with SF-539 CNS, 108%. Moreover, the growth in the assay on UACC-257 melanoma was 86.2%; in the assay with M14 melanoma, 100%.
Consider `COc1ccc2c(O)c(/C=C3\N=Nc4ncccc43)oc2c1C[C@@H]1CCNC[C@H]1F`, for which the growth in the assay on NCI-H23 lung was -33.1% (active); with NCI-H226 lung, -4.38% (active); with NCI-H322M lung it was 3.89% (active); in the assay on HOP-62 NSCLC, -30.5% (active); in the assay with NCI-H460 lung, -51.2% (active); in the assay on HOP-92 NSCLC, 98.7%. The growth in the assay on NCI-H522 lung was -28.5% (active); in the assay with A549/ATCC NSCLC it was -24.1% (active); in the assay with 786-0 renal, -78.3% (active); in the assay on COLO 205 colon, -71.9% (active); in the assay with DU-145 prostate it was -19.7% (active); in the assay with K-562 leukemia, -26.4% (active). For the same molecule, the growth in the assay on MALME-3M melanoma is -31.2% (active); in the assay with MDA-MB-231 breast, -40% (active); in the assay with RXF 393 renal, -68.1% (active); with SF-268 CNS, -31.1% (active); in the assay on SF-295 CNS it was 0.571% (active); in the assay with SF-539 CNS, -48.2% (active). The growth in the assay on UACC-257 melanoma was 13.7%; in the assay on M14 melanoma it was -70.3% (active).
`O=C(Nc1cccnc1Nc1ccc(Cl)cc1)c1cn(Cc2cccc(Oc3ccccc3)c2)nn1`: the growth in the assay on NCI-H23 lung is 63%; with NCI-H226 lung it was 55.9%; with NCI-H322M lung, 68.7%; in the assay on HOP-62 NSCLC, 61.1%; with NCI-H460 lung, 35.2%; in the assay with HOP-92 NSCLC, 53%. Also, the growth with NCI-H522 lung was 44.6%; in the assay with A549/ATCC NSCLC, 42.4%; in the assay with 786-0 renal, 52.2%; with COLO 205 colon, 73.6%; in the assay with DU-145 prostate, 59.7%; with K-562 leukemia, 23.1%. The growth is 58% with MALME-3M melanoma; 53.3% in the assay with MDA-MB-231 breast; 44.1% in the assay with RXF 393 renal; 45.2% with SF-268 CNS; 29.2% in the assay on SF-295 CNS; 33.6% in the assay with SF-539 CNS. In addition, the growth is 62% with UACC-257 melanoma and 21.8% in the assay on M14 melanoma.
Take `Cc1ccc(OCCOCCOCCOCCOCCOc2ccc(C)n(O)c2=S)c(=S)n1O`: the growth in the assay with NCI-H23 lung was 14.1%; in the assay on NCI-H226 lung, 6.73% (active); in the assay on NCI-H322M lung it was 21.5%; in the assay on HOP-62 NSCLC, 10.5%; in the assay with NCI-H460 lung, 3.62% (active); in the assay on HOP-92 NSCLC it was 34.3%. Also, the growth was 25.8% in the assay with NCI-H522 lung; 13.2% with A549/ATCC NSCLC; -0.0239% (active) with 786-0 renal; 10.4% with COLO 205 colon; 17.3% in the assay with DU-145 prostate; 14.5% with K-562 leukemia. Further, the growth with MALME-3M melanoma was 16.5%; in the assay on MDA-MB-231 breast, 29.8%; in the assay on RXF 393 renal it was 40.6%; in the assay on SF-268 CNS, 12.5%; with SF-295 CNS, 16.8%; in the assay with SF-539 CNS, 1.52% (active). The growth in the assay on UACC-257 melanoma is -3.93% (active); in the assay with M14 melanoma, -4.25% (active).
For the molecule `COC1/C=C/OC2(C)Oc3c(C)c(O)c4c(O)c(c(/C=N/N(c5ccccc5)c5ccccc5)c(O)c4c3C2=O)NC(=O)C(C)=C/C=C/C(C)C(O)C(C)C(O)C(C)C(OC(C)=O)C1C` (stereo not given), the growth in the assay with NCI-H23 lung was 64.3%; in the assay on NCI-H226 lung, -47.9% (active); in the assay with NCI-H322M lung, 109%; in the assay with HOP-62 NSCLC it was 73.1%; in the assay on NCI-H460 lung, 56.5%; with HOP-92 NSCLC it was 79%. Besides, the growth in the assay with NCI-H522 lung was 37.6%; in the assay on A549/ATCC NSCLC, 57%; in the assay on 786-0 renal it was 106%; in the assay with COLO 205 colon, 8.26% (active); with DU-145 prostate it was 90.1%; with K-562 leukemia it was 72.4%. Besides, the growth in the assay on MALME-3M melanoma was 111%; in the assay with MDA-MB-231 breast it was 90.9%; with RXF 393 renal, -53.5% (active); in the assay on SF-268 CNS it was 80.7%; in the assay with SF-295 CNS, 65.1%; with SF-539 CNS it was 89.8%. Moreover, the growth in the assay with UACC-257 melanoma was 75.8%; in the assay with M14 melanoma it was 95.7%.
Turning to `CCCCn1c(NC(C)=O)c(S(=O)(=O)c2ccccc2)c2nc3ccccc3nc21`, the growth in the assay on NCI-H23 lung was 94%; in the assay with NCI-H226 lung, 92.5%; in the assay on NCI-H322M lung, 105%; with HOP-62 NSCLC it was 173%; in the assay on NCI-H460 lung, 110%; in the assay on HOP-92 NSCLC, 4.95% (active). For the same molecule, the growth in the assay with NCI-H522 lung was 94.9%; in the assay on A549/ATCC NSCLC it was 97.1%; in the assay with 786-0 renal, 105%; with COLO 205 colon, 127%; in the assay on DU-145 prostate, 104%; in the assay on K-562 leukemia, 69.3%. For the same molecule, the growth with MALME-3M melanoma was 98.9%; in the assay on MDA-MB-231 breast, 109%; in the assay on RXF 393 renal, 86.8%; in the assay on SF-268 CNS, 96.7%; with SF-295 CNS, 111%; with SF-539 CNS, 97.6%. Moreover, the growth was 99.6% with UACC-257 melanoma and 106% with M14 melanoma.
For `O=C(NCCCCCCNC(=O)OCc1ccc2c(Cl)cc(Cl)c(O)c2n1)OCc1ccc2c(Cl)cc(Cl)c(O)c2n1`, the growth is -69.2% (active) in the assay on NCI-H23 lung; 1.25% (active) in the assay with NCI-H226 lung; 43.6% in the assay on NCI-H322M lung; -42.5% (active) in the assay with HOP-62 NSCLC; -30.7% (active) in the assay on NCI-H460 lung; -60.1% (active) in the assay with HOP-92 NSCLC. Also, the growth is -57.4% (active) in the assay on NCI-H522 lung; -39.6% (active) in the assay with A549/ATCC NSCLC; -63.1% (active) in the assay with 786-0 renal; -82.5% (active) in the assay with COLO 205 colon; -50.4% (active) in the assay on DU-145 prostate; 1.59% (active) in the assay on K-562 leukemia. Moreover, the growth was -84.5% (active) with MALME-3M melanoma; -92.7% (active) in the assay on MDA-MB-231 breast; -87% (active) in the assay on RXF 393 renal; -50.7% (active) in the assay on SF-268 CNS; 32.4% in the assay on SF-295 CNS; -97.1% (active) in the assay with SF-539 CNS. In addition, the growth was -29.3% (active) with UACC-257 melanoma and -38.7% (active) in the assay on M14 melanoma.
With `CN(C)C1CN(C(=O)c2cc(-c3ccc4ncnc(N5CCc6cc(F)c(Cl)cc65)c4c3)cnc2N)C1`, the growth in the assay on NCI-H23 lung was 23.9%; in the assay with NCI-H226 lung, 30.7%; in the assay on NCI-H322M lung it was 5.68% (active); in the assay with HOP-62 NSCLC, 16.5%; in the assay with NCI-H460 lung it was 12.7%; with HOP-92 NSCLC, -15% (active). Further, the growth in the assay on NCI-H522 lung is 16.3%; with A549/ATCC NSCLC, 6.53% (active); with 786-0 renal, 7.47% (active); in the assay with COLO 205 colon, 20.4%; in the assay with DU-145 prostate, 9.86% (active); with K-562 leukemia, 23.8%. Also, the growth in the assay with MALME-3M melanoma is -21.2% (active); in the assay on MDA-MB-231 breast, 27.8%; with RXF 393 renal, -32% (active); in the assay on SF-268 CNS, 18.4%; with SF-295 CNS it was 8.16% (active); with SF-539 CNS, -1.35% (active). Besides, the growth with UACC-257 melanoma was 16.4%; with M14 melanoma it was 9.34% (active).

Source of the values: PubChem BioAssay (NCI).
